Structures can show the parent of a compound that is named as a salt. ± gives the uncertainty stated by the source.
Tested on: THP-1
Test: CD86 surface expression induction over DMSO control (% over DMSO); higher = stronger dendritic cell activation
Conditions: exposure time: 24 h
Method: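 hCLAT-like CD54 and CD86 surface expression on THP1 cells after 24 h exposure at a single concentration (highest non-cytotoxic concentration, or 100-200 µM if not cytotoxic). Flow cytometry (iQue) was run on 5,000 live cells.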

`COc1ccc(-c2cc(=S)ss2)cc1` [Anethole trithione] (100 µM) and `COc1ccc(C(=O)/C(Br)=C\C(=O)O)cc1` [Cytembena] (200 µM) are within error of each other in “CD86 surface expression induction” value: -4.63 ± 2.6 for the first, 32 ± 49 for the second.

`CC(=O)Oc1ccc(C(c2ccc(OC(C)=O)cc2)c2ccccn2)cc1` [Bisacodyl] (100 µM) and `CC(=O)Oc1ccc(C2(c3ccc(OC(C)=O)cc3)C(=O)Nc3ccccc32)cc1` [Oxyphenisatin acetate] (100 µM) are within error of each other in “CD86 surface expression induction” value: 26.6 ± 55 for the first, 6.01 ± 7.9 for the second.

Compared with `Nc1ncn([C@@H]2O[C@H](CO)[C@@H](O)[C@H]2O)c(=O)n1` [5-Azacytidine] (10 µM), `COc1cccc2c1C(=O)c1c(O)c3c(c(O)c1C2=O)C[C@@](O)(C(=O)CO)C[C@@H]3O[C@H]1C[C@H](N)[C@H](O)[C@H](C)O1` [Doxorubicin*] (10 µM) is higher in “CD86 surface expression induction” value: -17.2 ± 5.3 for the first, 218 ± 96 for the second.

`COc1cc(C(C)C)c2c(c1)S(=O)(=O)N(COc1cc(=O)n3cccc(OCCN4CCCCC4)c3n1)C2=O` (100 µM) and `COc1cc(Nc2c(C#N)cnc3cc(OCCCN4CCN(C)CC4)c(OC)cc23)c(Cl)cc1Cl` [Bosutinib] (100 µM) are within error of each other in “CD86 surface expression induction” value: 117 ± 98 for the first, 5.12 ± 41 for the second.

`Cc1ccc(N)cc1O` [5-Amino-2-methylphenol] (200 µM) and `Cc1ccc(O)c(-n2nc3ccccc3n2)c1` [2-(2H-Benzotriazol-2-yl)-4-methylphenol] (100 µM) are within error of each other in “CD86 surface expression induction” value: -0.96 ± 6.3 for the first, -18.9 ± 28 for the second.

`O=C(Oc1ccccc1)c1ccccc1O` [Phenyl salicylate] (200 µM) and `c1ccc(CCNc2nc(-c3ccccc3)cs2)cc1` [Fanetizole] (200 µM) are within error of each other in “CD86 surface expression induction” value: -3.35 ± 5.3 for the first, -6.54 ± 1.4 for the second.

`CCCCNC(=S)NCCCC` [N,N'-Dibutylthiourea] (10 µM) and `CCCCCCCCN` [n-Octylamine] (100 µM) are within error of each other in “CD86 surface expression induction” value: -9.37 ± 9.2 for the first, -6.07 ± 0.55 for the second.

`Oc1ccc2cc(SSc3ccc4cc(O)ccc4c3)ccc2c1` [6-Hydroxy-2-naphthyl disulfide] (100 µM) and `Clc1ccc(C(Cn2ccnc2)OCc2ccc(Sc3ccccc3)cc2)c(Cl)c1` (stereo not given) [Fenticonazole nitrate] (100 µM) are within error of each other in “CD86 surface expression induction” value: 67.2 ± 57 for the first, 102 ± 96 for the second.

First: C=CCOC(Cn1ccnc1)c1ccc(Cl)cc1Cl (stereo not given) [Imazalil sulfate] (100 µM)
Second: C=C(C)C(=O)Nc1ccc(Cl)c(Cl)c1 [Chloranocryl] (100 µM)
The “CD86 surface expression induction” value of the first is higher: 16.4 ± 4.3 for the first, -22.2 ± 23 for the second.

Going from `CCCCOCCOCCOCCO` [2-[2-(2-Butoxyethoxy)ethoxy]ethanol] (115 µM) to `CCCCCCCCCCCCN(CCO)CCO` [Lauryldiethanolamine] (10 µM), the “CD86 surface expression induction” value falls from 12.7 ± 12 to -16.1 ± 0.72.

Going from `O=C(Nc1ncc([N+](=O)[O-])s1)c1cccs1` [Tenonitrozole] (10 µM) to `Cc1ccc2c(c1[N+](=O)[O-])C(=O)c1ccccc1C2=O` [2-Methyl-1-nitroanthraquinone] (10 µM), the “CD86 surface expression induction” value rises from -9.19 ± 11 to 7.64 ± 3.5.

`CC(C)=CCC/C(C)=C\CO` [(2Z)-3,7-Dimethylocta-2,6-dien-1-ol] (200 µM) and `C/C=C/C=C/CCCCCCCO` [Codlelure] (200 µM) are within error of each other in “CD86 surface expression induction” value: 6.83 ± 19 for the first, -13 ± 6 for the second.

`Clc1ccc2c(c1)Nc1ccccc1S2` [2-Chlorophenothiazine] (100 µM) and `Clc1ccccc1-c1nc(-c2ccncc2)no1` [Pifexole] (100 µM) are within error of each other in “CD86 surface expression induction” value: -11 ± 14 for the first, 3.84 ± 13 for the second.

`Cc1c(C)n(Cc2ccccc2)c2ccc(C(=O)OCCN(C)C)cc12` [Indocate] (200 µM) and `Cc1c2ccccc2c(C)c2c1ccc1ccccc12` [7,12-Dimethylbenzanthracene] (10 µM) are within error of each other in “CD86 surface expression induction” value: 67.3 ± 61 for the first, 47.5 ± 61 for the second.

`C/C=C1\C(=O)C[C@H]2[C@@H]3CCC4=CC(=O)CC[C@]4(C)[C@H]3CC[C@]12C` [Guggulsterone Z] (100 µM) and `CCCCc1ccc2[nH]c(NC(=O)OC)nc2c1` [Parbendazole*] (200 µM) are within error of each other in “CD86 surface expression induction” value: -9.87 ± 7.2 for the first, 65.8 ± 110 for the second.

`Clc1nc(C(Cl)(Cl)Cl)c(Cl)c(Cl)c1Cl` [2,3,4,5-Tetrachloro-6-(trichloromethyl)pyridine] (10 µM) and `COc1cc(C(C)(C)C)c(O)c(C(C)(C)C)c1` [2,6-Di-tert-butyl-4-methoxyphenol] (200 µM) are within error of each other in “CD86 surface expression induction” value: -11.6 ± 6.2 for the first, 18.9 ± 43 for the second.

`Nc1cc(-c2ccncc2)c[nH]c1=O` [Amrinone] (100 µM) and `CC(C)c1ccc2oc3nc(N)c(C(=O)O)cc3c(=O)c2c1` [Amlexanox] (100 µM) are within error of each other in “CD86 surface expression induction” value: -0.14 ± 4.2 for the first, 8.56 ± 19 for the second.

`CCOC(=O)CCC(=O)OCC` [Diethyl butanedioate] (200 µM) and `COP(=O)(O)OP(=O)(O)OC` [Dimethyl dihydrogen diphosphate] (200 µM) are within error of each other in “CD86 surface expression induction” value: -4.2 ± 3.3 for the first, -3.42 ± 3.5 for the second.

Going from `CCCCCCCCCCCCCC[N+](C)(C)C` [Tetradonium bromide] (10 µM) to `CC(C)(C)c1ccc(C(=O)CCCCl)cc1` [4'-Tert-butyl-4-chlorobutyrophenone] (100 µM), the “CD86 surface expression induction” value falls from 53 ± 19 to -2.04 ± 0.44.

First: C[n+]1cc2c3c(ccc2c2ccc4cc5c(cc4c21)OCO5)OCO3 [Sanguinarine] (10 µM)
Second: CCOc1ccc2nc(S(N)(=O)=O)sc2c1 [Ethoxzolamide] (200 µM)
The “CD86 surface expression induction” value of the first is higher: 73.1 ± 11 for the first, -1.83 ± 4.6 for the second.

— the supplement of paper PMC10933113
